The source made the active and inactive calls. The calls were made as follows: active = hit-call score of the fitted dose curve at least 0.9, where 1 is the maximum; inactive = score below 0.9.
Test: ATG_DR4_LXR_CIS: Attagene CIS-FACTORIAL HepG2 Assay for human Liver X Receptor (LXR), DR4 submotif (AID 2282929)
Details: HepG2 Attagene DR4 cis-reporter, mRNA transcription; actives raise or lower the signal
Summary of the method: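 HepG2 cells transiently transfected with cis-promoter-driven multiplexed reporter units (DR4 element) were dosed for 24 h. Reporter mRNA was quantified by RT-PCR, fluorescent primer extension, HpaI digestion and capillary electrophoresis; bidirectional fitting versus DMSO baseline.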
In the case of `CO[Si](C)(OC)c1ccccc1`, the outcome is reported as “inactive”. In the case of `COc1ccc(OC)c(OC)c1`, the outcome is reported as “inactive”. In the case of `CN(C)CCOCCN(C)C`, the outcome is reported as “inactive”. For `CCC/C=C/C=O`, the outcome was “inactive”. For `CC(=O)O[C@]1(C(C)=O)CC[C@H]2[C@@H]3C[C@H](C)C4=CC(=O)CC[C@]4(C)[C@H]3CC[C@@]21C`, the outcome was “inactive”. With `CCc1ccc(C=O)cc1` the outcome was “inactive”. In the case of `O=C(O)c1cn(-c2ccc(F)cc2)c2cc(N3CCNCC3)c(F)cc2c1=O`, the outcome is reported as “inactive”. For `c1ccc2c(c1)c1cccc3ccc4cccc2c4c31`, the outcome was “inactive”. With `Cc1ccc(C=O)cc1` the outcome was “inactive”. For `Cc1cccc(C)c1[N+](=O)[O-]`, the outcome was “inactive”. For `COc1nc(C)nc(N)n1`, the outcome was “inactive”. With `CCCCCCCCCCCCOCCO` the AC50 was 51.7 µM (active). In the case of `Clc1sc(Cl)c(Cl)c1Cl`, the outcome is reported as “inactive”. With `NC(N)=NC(=O)c1nc(Cl)c(N)nc1N` the AC50 was 149 µM (active). For `O=c1[nH]c(=O)n([C@H]2CCCO2)cc1F`, the outcome was “inactive”. For `CCC(O)CO` (stereo unspecified), the outcome was “inactive”. With `CO[Si](CCCn1c(=O)n(CCC[Si](OC)(OC)OC)c(=O)n(CCC[Si](OC)(OC)OC)c1=O)(OC)OC` the outcome was “inactive”. With `Nc1cc(N)cc(C(=O)O)c1` the outcome was “inactive”. In the case of `CCCC(=O)OCCC(C)CCC=C(C)C` (stereo unspecified), the outcome is reported as “inactive”. For `O=C(O)c1cccc(C(F)(F)F)c1`, the outcome was “inactive”. In the case of `CC[Si](OC(C)=O)(OC(C)=O)OC(C)=O`, the outcome is reported as “inactive”. With `O=S(=O)(O)NC1CCCCC1` the outcome was “inactive”. For `CCCCCCCCC=O`, the outcome was “inactive”. With `CCCCOCCOCCSC#N` the outcome was “inactive”. With `CCCCCCCCCCCCSC` the outcome was “inactive”. For `CN1[C@@H]2CC(OC(=O)[C@H](CO)c3ccccc3)C[C@H]1[C@@H]1O[C@@H]12` (stereo partly specified), the outcome was “inactive”.
